Reference: PubChem BioAssay (NCATS)
Values without a mark were called inactive. Results filed as inconclusive are left out. A call without a number means that no potency is given here. The source made the active and inactive calls. Unless noted, calls come from the whole dose curve; as a rule, active = well fitted curve in the direction sought with a large enough effect; inconclusive = small, poorly fitted or top-dose-only effect, or another doubt; inactive = no such curve, though single readings can be large; an effect the other way counts as inactive or inconclusive.

Legend:
[1] = molecular target: Cytochrome P450 1A2 (Homo sapiens) (UniProt P05177); assay: p450-cyp1a2 (AID 410; calls by dose curve; note: potency is the fitted concentration of half-maximal effect)
Sequence of Cytochrome P450 1A2 (Homo sapiens) (P05177 whole entry, looked up): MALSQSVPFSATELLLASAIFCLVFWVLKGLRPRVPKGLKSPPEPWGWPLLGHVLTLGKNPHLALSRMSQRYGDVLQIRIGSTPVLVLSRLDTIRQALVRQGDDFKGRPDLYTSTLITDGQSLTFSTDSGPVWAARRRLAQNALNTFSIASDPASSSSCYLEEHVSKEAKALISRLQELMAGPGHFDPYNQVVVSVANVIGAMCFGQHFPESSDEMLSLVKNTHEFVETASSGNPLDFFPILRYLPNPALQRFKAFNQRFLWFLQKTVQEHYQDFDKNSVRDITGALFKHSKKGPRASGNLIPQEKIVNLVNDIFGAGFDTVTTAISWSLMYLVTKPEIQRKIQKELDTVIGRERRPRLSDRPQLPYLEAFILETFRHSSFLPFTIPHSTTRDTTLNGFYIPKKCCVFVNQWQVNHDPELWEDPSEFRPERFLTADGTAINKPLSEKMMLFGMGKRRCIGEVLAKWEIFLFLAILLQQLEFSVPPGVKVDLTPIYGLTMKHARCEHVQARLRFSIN
Outline: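 Luminescent demethylation readout: Luciferin-ME (100uM, equal to Km) turned over by 20nM CYP1A2 for 60 min at room temperature after NADPH regeneration addition, following 10 min compound preincubation. Normalization used 57 uM furafylline as full inhibition.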

[2] = molecular target: Glucocorticoid receptor (Homo sapiens) (UniProt P04150); assay: GR-GFP Redistribution (AID 450;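 active = compounds whose dose series gives a full or clear partial fitted curve of increased nuclear translocation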; note: potency is the fitted concentration of half-maximal effect)
Sequence of Glucocorticoid receptor (Homo sapiens) (P04150 whole entry, looked up, the tested form may be a part): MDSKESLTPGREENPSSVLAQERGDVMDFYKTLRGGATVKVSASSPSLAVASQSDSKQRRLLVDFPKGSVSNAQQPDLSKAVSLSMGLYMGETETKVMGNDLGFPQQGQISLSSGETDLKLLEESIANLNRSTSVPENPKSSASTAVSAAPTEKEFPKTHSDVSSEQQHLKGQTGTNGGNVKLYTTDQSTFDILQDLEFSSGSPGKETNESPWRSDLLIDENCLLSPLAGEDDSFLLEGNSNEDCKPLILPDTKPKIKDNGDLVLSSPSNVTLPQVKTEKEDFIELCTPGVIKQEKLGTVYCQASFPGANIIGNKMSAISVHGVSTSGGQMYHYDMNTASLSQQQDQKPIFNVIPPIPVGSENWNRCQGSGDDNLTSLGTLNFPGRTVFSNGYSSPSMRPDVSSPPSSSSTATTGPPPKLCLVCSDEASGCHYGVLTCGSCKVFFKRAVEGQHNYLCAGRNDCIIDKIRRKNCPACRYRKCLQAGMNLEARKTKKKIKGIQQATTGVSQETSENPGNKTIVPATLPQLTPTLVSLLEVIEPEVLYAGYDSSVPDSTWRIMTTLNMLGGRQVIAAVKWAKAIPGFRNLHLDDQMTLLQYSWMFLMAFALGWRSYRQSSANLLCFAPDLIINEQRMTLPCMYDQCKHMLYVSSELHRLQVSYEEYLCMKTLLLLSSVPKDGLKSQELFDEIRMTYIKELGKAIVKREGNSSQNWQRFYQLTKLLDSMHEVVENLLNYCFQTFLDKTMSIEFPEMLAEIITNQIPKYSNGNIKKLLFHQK

[3] = molecular target: Glucocorticoid receptor (Homo sapiens) (UniProt P04150); assay: GR-EFC Redistribution (AID 451; calls by dose curve; note: potency is the fitted concentration of half-maximal effect); conditions: CHO-K1 GR-EFC translocation, beta-gal luminescence, 2 h
Outline: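 CHO-K1 cells expressing nuclear EA and GR-ED fragments of b-gal; compounds titrated up to 46 uM final, 2 h at 37 C. GR nuclear translocation read as complemented b-gal luminescence after 1 h RT detection.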

[4] = molecular target: Mitogen-activated protein kinase 10 (Mus musculus) (UniProt Q61831); assay: JNK3 AlphaScreen Assay (AID 530; active = well fitted curve in either direction with a large enough effect, not every such curve was filed as active;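 note: kinase came from lysate of stimulated human HepG2 cells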; note: potency is the fitted concentration of half-maximal effect)
Outline: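 Activity was read by AlphaScreen after JNK3-containing HepG2 lysate (cytokine pre-activated) phosphorylated biotinylated GST-cJun with 10 uM ATP at room temperature. Phospho-Ser73 cJun antibody with Protein-A acceptor beads provided detection.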

[5] = molecular target: Cytochrome P450 3A4 (Homo sapiens) (UniProt P08684); assay: qHTS Assay for Inhibitors and Substrates of Cytochrome P450 3A4 (AID 884); note: nearly all actives have a fitted effect of over 50% in size; note: potency is the fitted concentration of half-maximal effect
Sequence of Cytochrome P450 3A4 (Homo sapiens) (P08684 whole entry, looked up): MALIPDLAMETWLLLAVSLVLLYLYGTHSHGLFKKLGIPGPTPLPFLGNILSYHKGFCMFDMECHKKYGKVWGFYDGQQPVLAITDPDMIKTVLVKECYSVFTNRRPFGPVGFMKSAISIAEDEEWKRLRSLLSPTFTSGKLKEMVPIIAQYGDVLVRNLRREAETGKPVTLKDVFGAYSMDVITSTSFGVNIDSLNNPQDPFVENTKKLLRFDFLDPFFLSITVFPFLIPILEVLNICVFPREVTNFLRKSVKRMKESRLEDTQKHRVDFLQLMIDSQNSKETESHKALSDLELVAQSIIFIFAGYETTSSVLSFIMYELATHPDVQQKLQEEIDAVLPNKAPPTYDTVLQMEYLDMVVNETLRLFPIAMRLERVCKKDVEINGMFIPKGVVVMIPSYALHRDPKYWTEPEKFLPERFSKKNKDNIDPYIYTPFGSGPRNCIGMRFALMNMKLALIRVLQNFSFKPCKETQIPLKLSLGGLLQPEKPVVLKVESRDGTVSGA
Outline: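 Luminescent readout of luciferin produced by CYP3A4 (20 nM) dealkylation of Luciferin-PPXE, 25 uM (its KM). NADPH-driven reaction ran 60 min at RT after 10 min compound preincubation; data scaled to 57 uM ketoconazole as 100% inhibition.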

[6] = molecular target: Cytochrome P450 3A4 (Homo sapiens) (UniProt P08684); assay: qHTS Assay for Activators of Cytochrome P450 3A4 (AID 885); note: nearly all actives have a fitted effect of over 65% in size
Outline: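 Human CYP3A4 dealkylates Luciferin-PPXE to luciferin, which luciferase detection converts to light. Substrate was at its KM (25uM), buffer 200mM KPO4, reaction 60 min at RT.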

[7] = molecular target: DNA dC->dU-editing enzyme APOBEC-3G (Homo sapiens) (UniProt Q9HC16); assay: qHTS for inhibitors of Vif-A3G interactions: Validation (AID 588379)
Sequence of DNA dC->dU-editing enzyme APOBEC-3G (Homo sapiens) (Q9HC16 whole entry, looked up): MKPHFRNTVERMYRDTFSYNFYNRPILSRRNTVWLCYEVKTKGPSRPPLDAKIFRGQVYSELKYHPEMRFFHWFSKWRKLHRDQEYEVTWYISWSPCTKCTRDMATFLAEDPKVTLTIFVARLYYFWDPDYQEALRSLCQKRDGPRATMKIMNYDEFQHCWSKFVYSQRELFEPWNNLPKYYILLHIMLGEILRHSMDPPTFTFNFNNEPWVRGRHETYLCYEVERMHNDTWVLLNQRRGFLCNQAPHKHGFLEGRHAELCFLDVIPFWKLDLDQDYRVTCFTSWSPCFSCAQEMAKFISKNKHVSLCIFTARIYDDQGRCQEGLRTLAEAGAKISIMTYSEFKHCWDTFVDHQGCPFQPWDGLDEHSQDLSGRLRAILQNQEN
Outline: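 Yellow fluorescence (Ex 488, Em 500-530) of Vif-coexpressing HeLa A3G-eYFP cells, scanned by Acumen cytometer, reports blocked A3G degradation. Cells plated at 700/well overnight at 37 deg C before compound addition, then a further overnight compound incubation at 37 deg C.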

[8] = molecular target: 3',5'-cyclic-AMP phosphodiesterase 4B (Homo sapiens) (UniProt Q07343); assay: qHTS Assay for Inhibitors of PDE-IV (AID 607; active = well fitted activation curve with a large enough effect in the main read-out, with a control signal flat, not every such curve was filed as active)
Sequence of 3',5'-cyclic-AMP phosphodiesterase 4B (Homo sapiens) (Q07343 whole entry, looked up): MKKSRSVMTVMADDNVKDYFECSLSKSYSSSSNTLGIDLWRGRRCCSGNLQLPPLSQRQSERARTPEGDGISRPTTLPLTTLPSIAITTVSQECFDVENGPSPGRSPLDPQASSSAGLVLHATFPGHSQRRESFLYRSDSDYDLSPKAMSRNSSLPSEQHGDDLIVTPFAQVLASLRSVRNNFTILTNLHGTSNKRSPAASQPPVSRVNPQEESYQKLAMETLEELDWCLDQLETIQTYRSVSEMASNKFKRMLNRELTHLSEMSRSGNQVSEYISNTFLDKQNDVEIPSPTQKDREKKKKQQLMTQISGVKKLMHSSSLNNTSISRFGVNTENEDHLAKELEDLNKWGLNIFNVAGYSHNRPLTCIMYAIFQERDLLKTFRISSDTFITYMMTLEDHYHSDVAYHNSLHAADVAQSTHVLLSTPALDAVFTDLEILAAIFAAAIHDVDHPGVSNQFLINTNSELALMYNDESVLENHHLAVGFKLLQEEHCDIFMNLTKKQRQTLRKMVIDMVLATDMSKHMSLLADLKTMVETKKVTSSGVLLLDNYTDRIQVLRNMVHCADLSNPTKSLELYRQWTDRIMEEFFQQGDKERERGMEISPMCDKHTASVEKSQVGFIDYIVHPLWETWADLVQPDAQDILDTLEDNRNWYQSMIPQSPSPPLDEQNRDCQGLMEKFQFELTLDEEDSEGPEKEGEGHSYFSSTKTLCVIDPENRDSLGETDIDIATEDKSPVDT
Outline: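 HEK293 ACTOne cells with CNG channel (1000/well), endogenous PDE4; membrane potential dye, compounds up to 22.9 uM final. Fluorescence Ex 535/Em 590; RO 20-1724 (100 uM final) as reference.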

[9] = molecular target: Cytochrome P450 2C9 (Homo sapiens) (UniProt P11712); assay: qHTS Assay for Inhibitors and Substrates of Cytochrome P450 2C9 (AID 883); note: nearly all actives have a fitted effect of over 60% in size; note: potency is the fitted concentration of half-maximal effect
Sequence of Cytochrome P450 2C9 (Homo sapiens) (P11712 whole entry, looked up): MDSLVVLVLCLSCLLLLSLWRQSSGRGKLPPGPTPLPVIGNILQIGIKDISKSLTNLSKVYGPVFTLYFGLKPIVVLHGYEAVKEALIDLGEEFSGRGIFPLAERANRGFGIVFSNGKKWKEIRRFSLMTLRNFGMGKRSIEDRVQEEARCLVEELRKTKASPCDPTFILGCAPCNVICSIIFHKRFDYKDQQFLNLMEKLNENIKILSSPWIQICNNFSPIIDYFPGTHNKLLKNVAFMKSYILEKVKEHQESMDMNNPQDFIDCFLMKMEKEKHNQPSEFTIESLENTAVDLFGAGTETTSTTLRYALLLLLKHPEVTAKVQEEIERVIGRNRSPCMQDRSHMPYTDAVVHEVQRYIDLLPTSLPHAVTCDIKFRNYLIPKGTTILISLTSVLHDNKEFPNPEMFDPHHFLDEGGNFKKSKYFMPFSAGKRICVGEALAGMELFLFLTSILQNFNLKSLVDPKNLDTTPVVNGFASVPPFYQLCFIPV
Outline: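 Signal: luciferase luminescence reporting luciferin produced by CYP2C9. Conditions: 10nM enzyme, Luciferin-H 100uM at KM, 25mM KPO4, 37C, 60 min NADPH-driven reaction. Reference: 57uM sulphaphenazole as 100% inhibition.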

[10] = molecular target: Cytochrome P450 2C19 (Homo sapiens) (UniProt P33261); assay: qHTS Assay for Inhibitors and Substrates of Cytochrome P450 2C19 (AID 899); note: nearly all actives have a fitted effect of over 60% in size; note: potency is the fitted concentration of half-maximal effect
Sequence of Cytochrome P450 2C19 (Homo sapiens) (P33261 whole entry, looked up): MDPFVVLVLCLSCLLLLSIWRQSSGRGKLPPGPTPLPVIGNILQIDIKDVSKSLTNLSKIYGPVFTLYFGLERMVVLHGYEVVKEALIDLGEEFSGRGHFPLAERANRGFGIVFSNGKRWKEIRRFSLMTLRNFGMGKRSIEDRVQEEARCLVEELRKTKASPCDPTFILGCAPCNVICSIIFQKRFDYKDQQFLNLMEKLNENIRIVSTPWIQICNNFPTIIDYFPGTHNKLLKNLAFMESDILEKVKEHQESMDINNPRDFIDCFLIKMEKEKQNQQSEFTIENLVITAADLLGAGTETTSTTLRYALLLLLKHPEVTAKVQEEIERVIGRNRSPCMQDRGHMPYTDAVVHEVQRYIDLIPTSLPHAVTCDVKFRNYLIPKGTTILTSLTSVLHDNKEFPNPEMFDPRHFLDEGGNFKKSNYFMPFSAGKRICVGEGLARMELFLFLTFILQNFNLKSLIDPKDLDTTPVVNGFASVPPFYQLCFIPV
Outline: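 Signal comes from luciferase acting on luciferin released by CYP2C19-mediated hydroxylation of Luciferin-H EGE, 10uM (KM). Assay mix: 5nM enzyme, 50mM KPO4; 60 min at 37C with NADPH regeneration. Data normalized against 57uM ketoconazole.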

[11] = molecular target: Cytochrome P450 2D6 (Homo sapiens) (UniProt P10635); assay: qHTS Assay for Inhibitors and Substrates of Cytochrome P450 2D6 (AID 891); note: nearly all actives have a fitted effect of over 60% in size; note: potency is the fitted concentration of half-maximal effect
Sequence of Cytochrome P450 2D6 (Homo sapiens) (P10635 whole entry, looked up): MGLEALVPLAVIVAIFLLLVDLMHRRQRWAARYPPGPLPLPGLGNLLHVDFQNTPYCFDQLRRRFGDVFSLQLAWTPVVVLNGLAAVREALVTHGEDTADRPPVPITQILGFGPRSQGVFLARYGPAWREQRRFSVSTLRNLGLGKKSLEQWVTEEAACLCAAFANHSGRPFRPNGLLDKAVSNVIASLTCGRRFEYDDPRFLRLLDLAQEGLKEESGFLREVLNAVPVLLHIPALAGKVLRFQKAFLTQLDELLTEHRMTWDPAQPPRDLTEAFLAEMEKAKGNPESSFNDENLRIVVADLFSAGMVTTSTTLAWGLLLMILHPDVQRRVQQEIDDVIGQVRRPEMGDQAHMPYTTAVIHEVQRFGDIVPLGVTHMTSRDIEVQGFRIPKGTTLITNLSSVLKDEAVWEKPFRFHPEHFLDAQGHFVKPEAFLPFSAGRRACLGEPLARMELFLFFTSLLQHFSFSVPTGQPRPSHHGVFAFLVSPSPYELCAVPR
Outline: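 Luminescent read-out of luciferin formed by 5 nM human CYP2D6 demethylating 30 uM Luciferin-ME EGE (Km level) over 60 min at room temperature after NADPH regeneration addition. Data normalized to full inhibition by 1.43 uM quinidine.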

SMILES	Potency [1]	Potency [2] [µM]	Potency [3] [µM]	Potency [4]	Potency [5]	Potency [6]	outcome [7]	Potency [8]	Potency [9]	Potency [10]	Potency [11]
COc1cc2c(cc1OC)-c1c(OC)c(OC)cc3ccnc(c13)C2=O	0.0794 µM (active)	> 46	> 46	inactive	2.51 µM (active)	inactive	inactive				
O=c1cc(-c2ccccc2O)oc2cc(O)cc(O)c12	0.251 µM (active)	> 46	> 46	inactive	3.98 µM (active)	inactive	inactive	inactive	5.01 µM (active)	3.98 µM (active)	
Cn1ccc(O)c(C#N)c1=O	inactive	> 46	> 46	inactive	inactive		inactive	inactive		inactive	inactive
C[C@H]1[C@H](C)CC[C@@]2(C(=O)O)CC[C@]3(C)C(=CC[C@H]4[C@@]5(C)C[C@@H](O)[C@H](O)[C@@](C)(CO)[C@@H]5CC[C@@]43C)[C@@H]12	inactive	> 46	> 46	inactive				inactive	inactive	inactive	inactive
COc1cc2c(cc1OC)C(=O)N(C)CC2	2 µM (active)	> 46	> 46	inactive	inactive		inactive			inactive	inactive
O=c1cc(-c2cccc(O)c2O)oc2ccccc12	1 µM (active)	> 46	> 46	3.98 µM (active)		inactive	inactive	inactive	12.6 µM (active)		
CC(=O)O[C@H]1CC[C@@]2(C)[C@@H](CC[C@@]3(C)[C@H]2C(=O)C=C2[C@H]4C[C@](C)(C(=O)OCCN5CCCCC5)CC[C@]4(C)CC[C@@]23C)C1(C)C	inactive	> 46	> 46	inactive				inactive	inactive	inactive	inactive
COc1ccccc1-c1cc(=O)c2cc(O)ccc2o1	0.2 µM (active)	> 46	> 46	inactive	12.6 µM (active)	inactive	inactive		inactive	0.398 µM (active)	inactive
C=CC1=C(C)C2=Cc3c(C=C)c(C)c4[n]3[Sn+2][n]3c(c(C)c(CCC(=O)O)c3=CC3=NC(=C4)C(C)=C3CCC(=O)O)=CC1=N2	39.8 µM (active)	> 46	> 46	1 µM [activator] (active)			inactive				1.26 µM (active)
COc1cccc(-c2cc(=O)c3cc(O)ccc3o2)c1	1.58 µM (active)	> 46	> 46	inactive	15.8 µM (active)	inactive	inactive	inactive		25.1 µM (active)	inactive
COc1ccc2c(=O)cc(-c3ccc(O)cc3)oc2c1	0.0794 µM (active)	> 46	> 46	inactive	3.16 µM (active)	inactive	inactive	inactive		7.94 µM (active)	
CC1(C)[C@@H](O)CC[C@@]2(C)[C@H]1CC[C@]1(C)[C@H]2C(=O)C=C2[C@@H]3C[C@@](C)(C(=O)O)CC[C@]3(C)CC[C@@]21C	inactive	> 46	> 46	inactive				inactive	inactive	inactive	inactive
CC[C@@H]1[C@H]2CCCCN3[C@@H]2[C@@H](C[C@H]3[C@@H]2C[C@H](C)C(=O)O2)[C@@H]2[C@H]1OC(=O)[C@H]2C	25.1 µM (active)	> 46	> 46	inactive				inactive	inactive	inactive	
C[C@H](O)[C@H](O)[C@@H](O)c1cnc2nc(N)[nH]c(=O)c2n1	inactive	> 46	> 46	inactive				inactive	inactive	inactive	inactive
O=c1c(O)c(-c2ccc(O)cc2)oc2ccc(O)cc12	0.2 µM (active)	> 46	> 46	inactive		inactive	inactive	inactive			inactive
C[C@@H]1C(=O)O[C@@H]2C[C@@]34[C@H]5C[C@@H](C(C)(C)C)[C@@]36[C@@H](OC(=O)[C@@H]6O)O[C@]4(C(=O)O5)[C@@]12O	inactive	> 46	> 46	inactive							
COc1ccc(OC)c([C@H]2Nc3ccccc3NC3=C2C(=O)CC(C)(C)C3)c1Br	20 µM (active)	> 46	> 46	inactive				inactive	31.6 µM (active)	3.16 µM (active)	inactive
COc1ccc([C@@H]2CC(=O)c3c(O)cc(O[C@@H]4O[C@@H](CO[C@@H]5O[C@@H](C)[C@@H](O)[C@@H](O)[C@H]5O)[C@@H](O)[C@@H](O)[C@H]4O)cc3O2)cc1O	inactive	> 46	> 46	inactive				inactive	inactive	inactive	inactive
